# Reference: PubChem BioAssay AID1347165 (National Center for Advancing Translational Sciences (NCATS), 2019)
# Among all 220,000 compounds or so, about 5,700 (2.6%) were called active. Another 18% or so got no clear call; they are omitted. This is one part of a sample in which actives are shown more often than they occur. A number with no mark means an inactive call. Calls follow the shape of the dose curve; as a rule, active = well fitted inhibition curve with a large enough effect; inconclusive = small, poorly fitted or top-dose-only effect; inactive = no such curve, though single readings can be large or run the other way.
# Target: Lysine-specific demethylase 5B (Homo sapiens) (UniProt Q9UGL1)
# Sequence (Q9UGL1 whole entry, looked up): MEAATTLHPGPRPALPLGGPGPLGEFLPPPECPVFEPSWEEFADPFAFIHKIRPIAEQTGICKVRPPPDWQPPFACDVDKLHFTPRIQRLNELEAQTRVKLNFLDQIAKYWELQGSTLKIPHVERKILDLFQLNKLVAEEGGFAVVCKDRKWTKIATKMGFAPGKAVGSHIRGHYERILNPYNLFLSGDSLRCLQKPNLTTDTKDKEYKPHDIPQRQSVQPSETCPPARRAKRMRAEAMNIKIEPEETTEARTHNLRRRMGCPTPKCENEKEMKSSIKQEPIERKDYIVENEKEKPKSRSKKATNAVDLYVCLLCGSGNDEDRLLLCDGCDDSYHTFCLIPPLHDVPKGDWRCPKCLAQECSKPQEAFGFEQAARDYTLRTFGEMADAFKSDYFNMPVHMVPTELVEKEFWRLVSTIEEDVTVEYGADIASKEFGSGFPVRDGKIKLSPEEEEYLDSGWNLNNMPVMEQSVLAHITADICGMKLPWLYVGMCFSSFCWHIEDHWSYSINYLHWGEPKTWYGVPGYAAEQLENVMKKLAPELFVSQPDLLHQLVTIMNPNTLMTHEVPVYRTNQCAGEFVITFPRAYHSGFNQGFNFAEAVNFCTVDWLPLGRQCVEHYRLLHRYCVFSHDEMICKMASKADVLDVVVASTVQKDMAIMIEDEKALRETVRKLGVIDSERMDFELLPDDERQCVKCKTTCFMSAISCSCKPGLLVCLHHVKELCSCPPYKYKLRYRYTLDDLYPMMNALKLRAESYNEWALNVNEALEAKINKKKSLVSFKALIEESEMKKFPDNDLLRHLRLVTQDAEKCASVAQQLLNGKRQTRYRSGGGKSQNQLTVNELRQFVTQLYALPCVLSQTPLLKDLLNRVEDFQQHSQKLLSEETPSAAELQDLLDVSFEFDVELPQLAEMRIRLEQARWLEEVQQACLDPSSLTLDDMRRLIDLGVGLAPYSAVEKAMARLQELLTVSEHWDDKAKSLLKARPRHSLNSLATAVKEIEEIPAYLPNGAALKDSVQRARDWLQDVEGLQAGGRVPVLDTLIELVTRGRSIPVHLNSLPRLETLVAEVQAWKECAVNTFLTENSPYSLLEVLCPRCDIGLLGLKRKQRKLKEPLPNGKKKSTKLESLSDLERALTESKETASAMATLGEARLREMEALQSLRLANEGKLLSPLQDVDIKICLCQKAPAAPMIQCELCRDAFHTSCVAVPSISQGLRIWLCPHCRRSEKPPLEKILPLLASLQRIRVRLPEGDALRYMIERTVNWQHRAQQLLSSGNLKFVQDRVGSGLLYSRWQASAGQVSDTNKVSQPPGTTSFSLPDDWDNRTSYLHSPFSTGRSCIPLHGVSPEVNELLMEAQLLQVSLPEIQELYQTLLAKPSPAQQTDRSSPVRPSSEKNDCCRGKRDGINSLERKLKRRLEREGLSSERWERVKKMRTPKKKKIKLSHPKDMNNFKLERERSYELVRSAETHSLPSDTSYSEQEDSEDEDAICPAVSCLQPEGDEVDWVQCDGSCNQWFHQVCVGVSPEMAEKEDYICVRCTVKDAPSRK
# Experiment: Primary screen for KDM5B Histone Demethylases FDH-coupled qHTS; also: nearly all actives have a fitted effect of over 70% in size; as to activity change, negative = inhibition: 0% is about no effect
# Details: FDH-coupled NADH fluorescence (FDH is formaldehyde dehydrogenase); series mostly up to 57.7 µM; activity change, negative = inhibition: at the top concentration
# Outline: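 Here, H3K4me3 peptide (12.5 µM in substrate mix) is demethylated by KDM5BΔAP, 200 nM final, after 10 min compound exposure. Formaldehyde product is coupled through FDH (0.25 U/mL in mix) to NADH fluorescence; 30-min ΔRFU feeds dose-response curves.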
# Potency is read from the fitted curve at half-maximal effect.
SMILES,"activity change, negative = inhibition",Potency
O=C(NCC1Cn2cccc2CN1Cc1ccccc1)c1ccco1 (stereo not drawn),–,28.2 µM (active)
Cc1cc(C)c(OCC(=O)Nc2ccc(NC(=O)c3ccco3)cc2)c(Br)c1,-5.67%,–
O=C(CSc1nccn1Cc1ccc(Cl)cc1)NCc1ccccc1,-11.1%,–
COc1ccc(-n2nc(-c3ccccc3)n(CC(=O)N(C)CC(C)C)c2=O)cc1,–,31.6 µM (active)
Cc1ccc(C2(O)CCN(c3nccc(CCC(F)(F)F)n3)CC2)nc1,–,22.4 µM (active)
CCCCCC1CC(COc2ccccc2)OC1=O (stereo not drawn),26.8%,–
COc1ccc(OC)c(NC(=O)c2nc3ccccc3nc2N2CCCC2)c1,-2.71%,–
O=C(c1ccc2cc[nH]c2c1)N1CCN(Cc2cnc[nH]2)CC(O)C1 (stereo not drawn),–,25.1 µM (active)
Cc1cccc(CN2CCc3nc(C(=O)Nc4ccc(Cl)cc4)oc3CC2)c1,–,31.6 µM (active)
O=C(NCc1ccc(Cl)nc1)c1cn2c(n1)CN(C(=O)c1cccnc1)CC2,-15.4% [at 115 µM],–
Cn1c(=O)[nH]c(=O)c2c1nc(N1CCC(Cc3ccccc3)CC1)n2CCCc1ccccc1,10.3%,–
COc1cccc(OCCN(C)Cc2cn(-c3ccccc3)nn2)c1,5.71%,–
CN1C[C@@H](NC(=O)c2ccc(C(C)(C)C)cc2)C[C@H]1c1nc(-c2ccc3ccccc3c2)no1,–,25.1 µM (active)
Cc1cnc(C(=O)N(C)Cc2ccc(Cl)s2)cn1,6.09%,–
COc1ccccc1-c1cc(C(=O)N(C)C)nc2c1cnn2C,–,89.1 µM (active)
CC(C)CN[C@H]1[C@H](O)[C@H](O)C[C@@H]1c1ccc(N2CCOCC2)nc1,–,35.5 µM (active)
CCOc1ccc(-c2nc(Cn3nnc(C(=O)NCc4ccc(Cl)cc4)c3N)c(C)o2)cc1OC,8.05%,–
O=C(NC1CCCCC1)c1ccc(Cn2c(SCc3ccccc3)nc3cccnc32)cc1,-21.5%,–
Fc1ccc(-c2cc(NC3CCCC3)nc3[nH]ccc23)nc1,–,31.6 µM (active)
CC(C)C(Nc1ccc([N+](=O)[O-])cn1)c1ccc(Cl)cc1 (stereo not drawn),-3.31%,–
Cc1ccc(-c2ccc3nnc(CNC(=O)c4ccncc4)n3n2)cc1C,–,28.2 µM (active)
O=C(c1ccc2[nH]ccc2c1)N1CCN(S(=O)(=O)c2cccc3nonc23)CC1,-8.8%,–
CCc1ccc2oc(C(=O)Nc3ccccc3Cl)cc(=O)c2c1,-7.99%,–
O=C(NCc1ccc(Cl)nc1)c1ccn2cncc2c1,-8620% [at 86.2 µM],–
Cc1cc(=O)oc2c(C)c(OC(=O)CN3C(=O)NC4(CCCC4)C3=O)ccc12,117%,–
COc1ccc(S(=O)(=O)N2CCC(C)CC2)c2cccnc12,12.9%,–
Cn1cc(-c2cc3n(n2)CCC(=O)N3CC(=O)NC2CCCCC2)c2ccccc21,-3.82%,–

SMILES,"activity change, negative = inhibition",Potency
CC(C)NC(=O)Nc1ccc(CNC(=O)C2(C#N)CCCC2)cc1,-18.1%,–
CC(=O)Nc1cccc(-c2n[nH]c3c2CC(=O)N(Cc2ccccc2F)C3)c1,19% [at 86.2 µM],–
O=C(Nc1cccnc1)c1ccc2c(c1)OCCN(c1ccccc1)C2,-25.6% [at 86.2 µM],–
CC(C)CCNC(=O)NC(=O)CSc1nnc(-c2ccccc2)c(-c2ccccc2)n1,-3.16%,–
O=C(NCCn1c(-c2ccccc2)nc2ccccc21)NCc1ccccc1,-25.5%,–
O=C(O)CCn1ncc2cc(OC3CCN(C(=O)C4CCCC4)CC3)ccc21,-8.2% [at 86.2 µM],–
Cc1cc(NC(=O)CSc2nc(=O)cc(N)n2-c2ccc(F)cc2)no1,7.62%,–
Cc1ccc(-c2nc(C3CC(=O)N(c4ccc(Cl)cc4)C3)no2)cc1C (stereo not drawn),-7.68%,–
COc1ccc(CNc2nc3c(c(=O)[nH]c(=O)n3C)n2Cc2ccccc2)cc1,13.7%,–
COc1ccc(C(=O)OCC(=O)NCC(F)(F)F)cc1,10.4%,–
CN(Cc1nnc(-c2ccc(Br)s2)o1)C1CCCC1,-4.13%,–
N#CC1=C(N)Oc2n[nH]c(-c3ccc4c(c3)OCO4)c2C1c1cccc(O)c1 (stereo not drawn),-29.3%,–
O=C(NCc1ccccc1)C1CCN(c2nc3ccccc3o2)CC1,11.2%,–
O=C(c1n[nH]c(=O)c2ccccc12)N1CCCCCC1c1nnc(-c2ccccc2)o1 (stereo not drawn),-0.997%,–
Cn1c(CCN2CCCCC2)nc2cc(NC(=O)c3ccccc3Cl)ccc21,3.92%,–
COc1ccc(CN2CCc3nc(C(=O)N4CCOCC4)oc3CC2)cc1OC,4.99% [at 86.2 µM],–
Cc1ccc(F)cc1NC(=O)CCc1c[nH]c2ccccc12,17.4%,–
C[C@]1(CO)[C@H]2Cc3sc(NC(=O)C4CCCCC4)nc3[C@@H](CC(=O)NCc3cccs3)[C@]2(C)CC[C@H]1O,-19.3%,–
CC(=O)NCC1Cn2cccc2CN1Cc1ccccc1 (stereo not drawn),–,28.2 µM (active)
CCc1ccc(N/C(N)=N/c2nc(C)cc(C)n2)cc1,16.5%,–
COc1ccc(-c2ccnc(-c3nnc(C)n3C3CCN(C)CC3)c2)cc1OC,–,31.6 µM (active)
CC(=O)Nc1ccc(SC2CCCCCC2=O)cc1 (stereo not drawn),-10.9%,–
CCc1nonc1NC(=O)COc1ccc(C)c(C)c1,7.03%,–
O=C(NCCc1noc(-c2ccccc2)n1)C1CC1,24%,–
O=C(CSc1ncc(-c2ccc(Cl)cc2)o1)Nc1ccc(F)cc1,5.5%,–
COCCn1c(C)cnc1CC1CCN(C(=O)c2ccc(OC)cc2OC)CC1,34.2%,–
